# Source: PubChem BioAssay
# ERK EGF block: inhibitors of EGF-stimulated ERK signaling pathway; HEK293-V1b, EGF-stimulated phospho-ERK AlphaScreen; Potency, µM (top dose mostly 11.5 µM), without a hit: at the highest dose activity change, negative = inhibition, usual class: inhibitors; hit rate 0.41% among 130,000; AID 1454; active = well fitted inhibition curve with a large enough effect;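 also: plate controls were stimulated vehicle wells for no effect and unstimulated vehicle basal for full effect; nearly all actives have a fitted effect of over 55% in size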
#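 HEK293 cells stably expressing V1b receptor, serum-reduced (1% FBS) overnight, got compound for 30 min at 37C, then 25 nM EGF for 5 min. Lysate phospho-ERK read by AlphaScreen SureFire; AC50 from Hill fits.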
# * = called active by the depositor; ! = a repeat was not active; [ ] = dose if it differs, or a comment. This is one part of a sample in which hits are shown more often than they occur. Potency is read from the fitted curve at half-maximal effect.
SMILES,ERK EGF block
O=[N+]([O-])c1cc(S(=O)(=O)N2CCCC2)ccc1NN=C1CCCCC1,-2.0%
O=C1C=C(Nc2ccccc2)c2ccccc2C1=O,-2.7%
COCCN(CCOC)C(=O)Nc1ccc(Cl)cc1,1.4%
Clc1ccccc1-c1nccc(-n2ccnc2)n1,26.3%
COc1ccc(OCCCC(=O)NCCc2nc3ccccc3[nH]2)cc1,-0.6%
Cc1nc(-c2cc(-c3nc(-c4ccc(C(C)(C)C)cc4)no3)no2)cs1,0.1%[57.5 µM]
Cc1occc1C(=O)NCc1ccco1,-6.1%
CN1CCN(C2=C(NS(=O)(=O)c3cccs3)C(=O)c3ccccc3C2=O)CC1,-7.6%[57.5 µM]
CC1CCCN(CCCNC(=O)c2cc3c(Cl)nc4ccccc4c3s2)C1 (centres undefined),-7.8%
NNC(=S)Nc1ccc(Cl)cc1,-5.3%
Cc1onc(-c2ccc(Cl)cc2)c1-c1ccnc(SCC(=O)Nc2cc(Cl)cc(Cl)c2)n1,7.4%[57.5 µM]
COc1cc2ncnc(Nc3cccc(Br)c3)c2cc1OC,0.1µM*
O=C(Cn1cc(SCc2ccccc2Cl)c2ccccc21)N1CCOCC1,-0.5%
NC(=NCCCCCCN=C(N)/N=C(\N)Nc1ccc(Cl)cc1)/N=C(\N)Nc1ccc(Cl)cc1,22.4µM*!
Cc1c(N)cccc1-n1cccc1,-1.2%[57.5 µM]
CC1=NN(c2ccccc2)C(=O)/C1=C\C=C\c1ccccc1,25.1µM*
O=C(COc1ccc(Cl)cc1Cl)NC(=S)Nc1ccccc1C(=O)O,1.1%
CC1=NN(c2ccccc2)C(=O)/C1=C/c1ccc[nH]1,17.8µM*
CCc1ccc(-n2cccc2/C=C2/C(=N)N3C(=NC2=O)SN=C3S(C)(=O)=O)cc1,5.9%
CN(C)S(=O)(=O)c1cccc(NC(=O)c2cncc(Br)c2)c1,3.9%
O=[N+]([O-])c1ccc(Nc2ccccn2)c([N+](=O)[O-])c1,-9.5%
Cc1cccc(CNc2nc(-c3ccc(C(=O)N(C)C)cc3)nc3ccccc23)c1,22.2%
O=C(NCCO)c1cccc2c1-c1ccccc1C2=O,-3.2%
O=C(CN1CCCC1)Nc1ccc(Br)cc1,0.7%
Cc1cc(C(=O)CSc2nncs2)c(C)n1Cc1ccco1,14.5%
SMILES,ERK EGF block
Cc1ccc(-n2[nH]c(C)c(/C=N/Nc3ccc([N+](=O)[O-])cc3[N+](=O)[O-])c2=O)cc1C,15.8µM*
CN(C1=C(N2CCOCC2)C(=O)c2ccccc2C1=O)c1ccccc1,11.2µM*
Cc1ccc(/C=C2/NC(=O)N(Cc3ccccc3F)C2=O)o1,-2.2%
COc1ccc(C2c3ccc4ccccc4c3Oc3ncn(CCCO)c(=N)c32)cc1 (centres undefined),39.8µM*
Cc1cc(C(=O)CSc2nc3ccccc3[nH]2)c(C)n1Cc1ccco1,17.8µM*
Cc1cc2ccccn2c1C(=O)c1ccc(NN)c([N+](=O)[O-])c1,25.1µM*
NC(=O)c1cccnc1Nc1cccc(F)c1,-4.0%
CC1=NN(c2ccc([N+](=O)[O-])cc2)C(=O)/C1=C\N(C)C,-3.0%
Cc1ccc(-c2csc(NC(=O)CSC3=NCCS3)n2)cc1,3.9%
CS(=O)(=O)n1nc(-c2ccc(Cl)cc2)nc1N,-5.2%
Cc1ccccc1NS(=O)(=O)c1ccc(Cl)cc1,5.8%
CC1CCCN(C2=C(Cl)C(=O)N(c3cccc(Cl)c3)C2=O)C1 (centres undefined),1.3%
CC1C/C(=N/Nc2nc3ccccc3[nH]2)CC(C)(C)C1 (centres undefined),-2.0%
Cc1cccc(Cl)c1NC(=S)NN,4.2%[57.5 µM]
O=C1C(Cl)=C(Nc2ccc3cn[nH]c3c2)C(=O)c2ccccc21,15.8µM*
CCN1C(=O)/C(=C2/C=Cc3ccccc3N2CC)SC1=S,15.8µM*
CCOC(=O)c1c(CN2CCC(C)CC2)n(C)c2cc(Br)c(OC)cc12,9.2%[57.5 µM]
CN(/N=C/c1ccc([N+](=O)[O-])o1)c1ccccc1,25.1µM*
CC(=O)N(C1=C(Cl)C(=O)c2ccccc2C1=O)C1CCCCC1,25.1µM*
CCCCNC(=O)C(=O)N/N=C/c1ccc(OCC(=O)Nc2cccc(OC)c2)c(OC)c1,9.4%
COc1ccccc1-c1nc2ccccc2nc1-c1ccccc1OC,2.2%
CCOC(=O)CNC(=O)CSc1nnc(-c2c[nH]c3ccccc23)n1CC,-3.9%[57.5 µM]
O=Cc1s/c(=N\S(=O)(=O)c2ccccc2)n(CCCCl)c1Cl,22.4µM*
O=C(Nc1ccc(N2CCN(c3ccc(C(F)(F)F)cn3)CC2)nc1)c1cccs1,-4.0%[57.5 µM]
Cc1ccc(C)c(SCC(=O)NC(=O)NCc2ccccc2)c1,4.6%
SMILES,ERK EGF block
Cc1sc2ncnc(N/N=C/c3cccc(O)c3)c2c1C,14.6%
Cc1ccc(NC(=O)COC(=O)C(NS(=O)(=O)c2ccc(Cl)cc2)C(C)O)c(Br)c1 (centres undefined),-1.1%
Cc1ccc(NC(=O)CSc2ncnc3ccccc23)cc1S(=O)(=O)N1CCCCCC1,0.7%
COc1ccccc1NS(=O)(=O)c1cc(NC(C)=O)ccc1N1CCCCC1,2.0%
CN(C)c1ccc(/C=C2\CCC/C(=C\c3ccccc3)C2=O)cc1,-4.4%
COc1ccccc1-c1ccc(SCc2cccc(F)c2)nn1,-7.5%
CCCNC(=O)c1nnsc1S(=O)c1ccc(Cl)cc1 (centres undefined),-2.9%
COc1cc2ncnc(NCc3ccc(C)o3)c2cc1OC,28.2µM*
CN1/C(=C/C(=O)C2CC2)C(C)(C)c2ccccc21,11.4%
Cc1ccc(C(=O)NN2C(=O)/C(=C/c3cn(C)c4ccccc34)SC2=S)cc1,3.0%
CCC(C)C(NC(=O)C1CCC(C)CC1)C(=O)NCc1cccnc1 (centres undefined),4.1%
O=C1CC(c2ccccc2)CC(O)=C1C=Nc1ccc(Cl)cc1 (centres undefined),5.4%
O=C(O)CN1C(=O)/C(=C/C=C/c2ccccc2)SC1=S,-0.5%
O=C(O)c1ccccc1C(=O)c1ccc(Oc2ccccc2)cc1,12.3%
CCOc1cc(CNC(C)(C)C)ccc1OCC(=O)Nc1cccc(C(F)(F)F)c1,2.9%
CCOC(=O)CC1=NN(c2ccccc2)C(=O)/C1=C\c1ccc(N(C)C)cc1,25.1µM*
CN1/C(=C\C=C2/C(=O)Oc3ccccc3C2=O)C(C)(C)c2ccccc21,6.4%
Cn1c(N2C(=O)CC(Cc3ccccc3)C2=O)nc2ccccc21 (centres undefined),-2.7%
c1ccc2c(c1)CCN(c1ncnc3nc[nH]c13)C2,8.0%
Cc1ccc(C)c(S(=O)(=O)NCc2ccc(C(=O)NCc3ccco3)cc2)c1,-6.9%
Cc1nnc(N2CCOCC2)c2nn(-c3cccc(Cl)c3)c(C)c12,-0.3%
Cc1cccc(N2NC(=O)/C(=C/c3ccc(-c4ccc(Cl)c(C(=O)O)c4)o3)C2=O)c1,-2.8%
Cc1ccc2c(c1)c1c(n2CC(O)CN2CCCCC2C)CCCC1 (centres undefined),2.4%[57.5 µM]
COc1ccc(CCC(=O)OCC(=O)c2ccc(C)cc2)cc1,0.9%
CN1/C(=C\C(=S)NC(=O)c2ccc([N+](=O)[O-])cc2)C(C)(C)c2ccccc21,2.7%
O=C(Nc1ccc(F)c(F)c1)c1oc2ccccc2c1NC(=O)C1CCCO1 (centres undefined),11.6%
O=[N+]([O-])c1cc(C(F)(F)F)cc([N+](=O)[O-])c1NCCCN1CCOCC1,-0.6%
